An excerpt weighted towards active compounds, which were near 1.1% of everything screened.
MOR-DOR ag-1 = agonists of human mu-delta opioid receptor heterodimerization; AID 504326; P35372+P41143; activation, % at 9.3 µM; cells, OPRM1-OPRD1 heterodimerization, luminescence; hit rate 0.3% among 340,000; in the data active = activation above about 18%
MOR-DOR inv ag-1 = mu-delta opioid heterodimer inverse agonism | P35372+P41143 | cell-based MOR-DOR heterodimer luminescence | inhibition, % at 9.3 µM | hit rate 0.21% among 340,000 | AID 504357; in the data active = inhibition above about 22%, passing the limit was not always enough
HTR5A ag ctr = HTR5A agonism, opioid heterodimer counter-screen; HTR5A agonist assay, luminescence, cell-based; activation, % at 9.3 µM; hit rate 0.61% among 340,000; AID 504692; in the data active = activation mostly above about 9.5%, no sharp cut-off; inactive = mostly below about 7.6%
HTR5A inv ctr = counter-screen for OPRM1-OPRD1 inverse agonists: human HTR5A inverse agonism. inhibition, % at 9.3 µM. HTR5A cell line, luminescence. hit rate 0.083% among 340,000; in the data active = inhibition mostly above about 23%, no sharp cut-off; inactive = mostly below about 18%
OPRM1-D1 inv cf = OPRM1-OPRD1 heterodimer inverse agonism, confirmation; inhibition, % at 9.3 µM; shares compounds with MOR-DOR inv ag-1; cells expressing OPRM1/OPRD1 heterodimer, luminescence; hit rate 20% among 580; in the data active = inhibition above about 32%
HTR5A inv ctr2 = inverse agonist of human HTR5A in OPRM1-OPRD1 counter-screen; shares compounds with MOR-DOR inv ag-1; HTR5A-expressing cells, luminescence, inverse agonism; inhibition, % at 9.3 µM; 580 tested, under 10 active
MOR-DOR inv ag-2 = opioid heterodimer inverse agonism, HTR5A counter-screen; U2OS counter-screen cells, complementation luminescence; inhibition, % at 9.3 µM; 190 tested, under 10 active; shares compounds with HTR5A inv ctr
HTR5A inv confrm = HTR5A (human) inverse agonism, confirmation | shares compounds with HTR5A inv ctr | HTR5A-expressing cells, luminescence | inhibition, % at 9.3 µM | 190 tested, under 10 active | AID 504916
MOR-DOR ag-2 = opioid heterodimer agonism, HTR5A counter-screen; U2OS counter-screen cells, complementation luminescence, 3 h; hit rate 13% among 800; activation, % at 9.3 µM; AID 504913; shares compounds with HTR5A ag ctr; in the data active = activation above about 18%
HTR5A ag confirm = confirmation of human HTR5A agonists; shares compounds with HTR5A ag ctr; HTR5A agonist cell assay, luminescence; activation, % at 9.3 µM; hit rate 17% among 800; AID 504915; in the data active = activation above about 17%
Of the large screens only hits and unclear results are named; the others gave an inactive call (follow-up assays come after a bar, where shown). Unless noted, the rule behind the calls is not given here.

NCCc1c[nH]c2ccc(C(N)=O)cc12	HTR5A ag ctr 96 | MOR-DOR ag-2 inactive | HTR5A ag confirm 83
COc1ccc2[nH]cc(CCN)c2c1	HTR5A ag ctr 60 | MOR-DOR ag-2 inactive | HTR5A ag confirm inactive
CN1CCN(c2c(F)cc([N+](=O)[O-])c(N)c2Br)CC1	HTR5A inv ctr 34 | MOR-DOR inv ag-2 inactive | HTR5A inv confrm inactive
CN1C2c3ccccc3C3C4c5ccccc5C(C31)C(C2[N+](=O)[O-])N4C (stereo not given)	none
O=[N+]([O-])c1ccc(O)c([N+](=O)[O-])c1	none
c1ccc2c(NC3=NCCS3)cccc2c1	HTR5A ag ctr 18 | MOR-DOR ag-2 inactive | HTR5A ag confirm 21
C[C@H]1CCC/C=C/[C@@H]2C[C@H](O)C[C@H]2[C@@H](O)/C=C/C(=O)O1	MOR-DOR inv ag-1 42 | OPRM1-D1 inv cf inactive | HTR5A inv ctr2 inactive
COC(=O)C1=C(c2ccc(C(C)=O)cc2)C[C@@H]2CC[C@H]1N2C(=O)N1CCC(C)CC1	none
CCC1CCCCN1CC(=O)c1ccc(OC(F)F)cc1 (stereo not given)	MOR-DOR inv ag-1 42 | OPRM1-D1 inv cf inactive | HTR5A inv ctr2 inactive
c1ccc(CNCCc2c[nH]c3ccccc23)cc1	none
COc1ccccc1CCNC1CCCCCC1	none
N#Cc1c(/N=C/c2ccc(O)cc2O)sc2c1C1CCN2CC1	MOR-DOR inv ag-1 51 | OPRM1-D1 inv cf inactive | HTR5A inv ctr2 inactive
NS(=O)(=O)c1ccc(N2CCNCC2)cc1	none
COCCn1c(O)c(/C=N/NC(=O)CSC(=S)N2CCCC2)c(=O)[nH]c1=S	HTR5A inv ctr 30 | MOR-DOR inv ag-2 inactive | HTR5A inv confrm inactive
Cc1cccc(CCNCc2cc3cccc(C)c3[nH]c2=O)c1	HTR5A ag ctr 15 | MOR-DOR ag-2 inactive | HTR5A ag confirm inactive
CCN(CC)C(=O)N[C@H]1C[C@@H]2c3cccc4[nH]cc(c34)C[C@H]2N(C)C1	none
COC(=O)C1=C(c2ccc(Cl)c(C(F)(F)F)c2)C[C@@H]2CC[C@H]1N2C(=O)NCc1ccco1	none
CC[C@@H](CO)NC(=O)[C@@H]1C=C2c3cccc4[nH]cc(c34)C[C@H]2N(C)C1	HTR5A ag ctr 91 | MOR-DOR ag-2 inactive | HTR5A ag confirm 84
O=C(CN1CCCCC1)c1cccc(Br)c1	MOR-DOR inv ag-1 68 | OPRM1-D1 inv cf inactive | HTR5A inv ctr2 inactive
CN1C[C@H](CNC(=O)OCc2ccccc2)C[C@@H]2c3cccc4c3c(cn4C)C[C@H]21	none
COC(=O)C1=C(c2ccccc2)C[C@@H]2CC[C@H]1N2C(=O)N1CCOCC1	none
CNCCc1c[nH]c2ccc(O)cc12	HTR5A ag ctr 124 | MOR-DOR ag-2 inactive | HTR5A ag confirm inactive
Fc1ccc(CNCCc2c[nH]c3ccccc23)cc1	none
C=CCn1c(O)c(C(CC)=NCCc2c[nH]c3ccccc23)c(=O)[nH]c1=O	HTR5A ag ctr 31 | MOR-DOR ag-2 inactive | HTR5A ag confirm inactive
CC[C@@H](CO)NC(=O)[C@@H]1C=C2c3cccc4c3c(cn4C)C[C@H]2N(C)C1	HTR5A ag ctr 81 | MOR-DOR ag-2 inactive | HTR5A ag confirm 78
CCCN(CCC)C1CCc2ccc(O)cc2C1 (stereo not given)	HTR5A ag ctr 35 | MOR-DOR ag-2 31 | HTR5A ag confirm inactive
Cc1cccc(CCNCc2cc3cc(C)cc(C)c3[nH]c2=O)c1	none
COc1ccc(Cl)cc1C(=O)C1CCCN(Cc2cnc(C)s2)C1 (stereo not given)	none

Screens: PubChem BioAssay, The Scripps Research Institute Molecular Screening Center
